PubChem BioAssay (NCI)
The panel holds about 83,000 compounds, 20% with a hit somewhere; the sample as a whole holds those more often.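 Treatment: one concentration, 48 hours, 96-well format. Scoring: percent growth, with anything below 10 considered active.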 Active and inactive are the calls of the source.

Tests used:
Test in all cases: NCI-60 one-dose screen, 48 h (100 = growth as untreated, 0 = no growth, -100 = all killed)
Details in all cases: 10 µM unless noted
[1] = test system: T-47D breast
[2] = test system: BT-549 breast
[3] = test system: MDA-MB-435 melanoma
[4] = test system: SW-620 colon
[5] = test system: MCF7 breast
[6] = test system: HCT-116 colon
[7] = test system: HCC-2998 colon
[8] = test system: KM12 colon

Measured: growth

CCCCCCCCCCCCCCCCCCOc1ccccc1CC(=O)NCC[N+]1(C)CCCCC1
inactive: [1] 75.3% | [2] 74.9% | [3] 60.5% | [4] 63.8% | [5] 53.3% | [6] 57.4% | [7] 32.2% | [8] 28.8%

N#Cc1cccc(C2C3=C(COC3=O)N(CCO)c3cc4c(cc32)CCC4)c1 (stereo not given)
inactive: [1] 68.9% | [2] 33.5% | [4] 21.2% | [5] 23.2% | [7] 12.7% | [8] 11%
active: [3] -32.7% | [6] 8.71%

O=C(CI)NC(=O)NC(=O)NCc1ccccc1
inactive: [1] 18.8% | [2] 37.2% | [3] 21% | [4] 25.2% | [5] 12% | [6] 13.3% | [7] 95.3% | [8] 88.6%

COc1cc(C2C(C(=O)OCc3ccccc3)=C(C)NC(C)=C2C(=O)OCc2ccccc2)cc(OC)c1OC
inactive: [1] 11.9% | [2] 34% | [3] 27.3% | [4] 40.3% | [5] 10.4% | [6] 17.1% | [7] 52% | [8] 19.4%

CCCCCCCCCCCCCOC(=O)c1c(C)[nH]c(/C=C2\N=C(c3ccc[nH]3)C=C2OC)c1C
inactive: [1] 27.2% | [2] 51.5% | [3] 19.2% | [5] 12.2% | [6] 11.3% | [7] 22.8% | [8] 12.7%
active: [4] 3.08%

COc1ccc(-c2nc(-c3cn(C)c4ncccc34)cs2)cc1
active: [1] -6.67% [100 µM] | [2] -30.1% [100 µM] | [3] -43.6% [100 µM] | [5] -17.8% [100 µM] | [6] -75.3% [100 µM] | [7] -9.69% [100 µM] | [8] 3.74% [100 µM]
inactive: [4] 10.8% [100 µM]

COc1ccc(C(=O)N2c3ccccc3Sc3ccccc32)c(C(F)(F)F)c1
active: [3] -25% | [6] 6.57%
inactive: [1] 52.3% | [2] 10.7% | [4] 24.7% | [5] 17% | [7] 26% | [8] 18%

COc1ccc(C2=CN3CC=CC3CC2=O)cc1 (stereo not given)
inactive: [1] 75.3% | [2] 105% | [3] 96.9% | [4] 105% | [5] 93.4% | [6] 90.3% | [7] 91% | [8] 101%

COc1ccc(CNc2c3ccccc3nc3ccccc23)c(OC)c1
inactive: [1] 52.9% | [2] 66.7% | [3] 38.7% | [4] 20.7% | [5] 14.5% | [6] 12.8% | [7] 35.6% | [8] 54.3%

O=C1c2ccccc2C(=O)c2c1cc1c(c2[N+](=O)[O-])OCO1
active: [1] 4.66% | [4] 7.14% | [5] 3.53% | [6] 1.94% | [7] -46.4% | [8] 0.869%
inactive: [2] 15.8% | [3] 56.3%

Cc1ccc(CNc2ccc3nc(CCC(C)C)[nH]c3c2)cc1
inactive: [1] 84.4% | [2] 93.4% | [3] 97.2% | [4] 91.9% | [5] 89.2% | [6] 80.4% | [7] 111% | [8] 96.2%

O=C(N/N=C\c1cccc([N+](=O)[O-])c1)N/N=C/c1cccc([N+](=O)[O-])c1
inactive: [1] 97.2% | [2] 108% | [3] 108% | [4] 103% | [5] 66.5% | [6] 108% | [7] 109% | [8] 107%

CC1CCN(C(=O)CCCl)c2ccccc21 (stereo not given)
inactive: [1] 121% | [2] 96.3% | [3] 123% | [4] 91.3% | [5] 97.5% | [6] 97.3% | [7] 86.1% | [8] 102%

Cc1nc2c(=O)nc3s/c(=C\c4ccco4)c(=O)n3c2nc1C
inactive: [1] 94.3% | [2] 110% | [3] 94.1% | [4] 111% | [5] 96.4% | [6] 101% | [7] 97.2% | [8] 105%

CN1CCN(C(=O)[C@@]2(C)CC[C@]3(C)CC[C@]4(C)C(=CC[C@@H]5[C@@]6(C)CCC(=O)NC(C)(C)[C@@H]6CC[C@]54C)[C@@H]3C2)CC1
inactive: [1] 39.2% | [2] 45.9% | [3] 46.1% | [4] 19.7% | [5] 45% | [6] 21.8% | [7] 49% | [8] 46.8%
